Screening data (PubChem BioAssay)
Only some compounds are listed: those with a hit (about 3.4% of all), similar ones and a draw of the others.
m-calpain inh: blocks pig calpain II enzyme activity | purified calpain II, fluorogenic peptide substrate, 30 min | inhibition, % at 16 µM | actives 0.37% (n = 220,000);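 active means inhibition above about 50%, limit read from the data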
14-3-3 Bad PPI: disrupts binding of bovine 14-3-3 zeta to phospho-Bad peptide; P63103; actives 0.71% (n = 220,000); inhibition, % at 21.7 µM; AID 781; TR-FRET 14-3-3zeta/Dy647-pBad peptide displacement, 1 h;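 active means inhibition above about 70%, limit read from the data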;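 further: 0% = full 14-3-3 plus peptide FRET controls and 100% = background without 14-3-3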
Target sequence (P63103 whole entry, looked up): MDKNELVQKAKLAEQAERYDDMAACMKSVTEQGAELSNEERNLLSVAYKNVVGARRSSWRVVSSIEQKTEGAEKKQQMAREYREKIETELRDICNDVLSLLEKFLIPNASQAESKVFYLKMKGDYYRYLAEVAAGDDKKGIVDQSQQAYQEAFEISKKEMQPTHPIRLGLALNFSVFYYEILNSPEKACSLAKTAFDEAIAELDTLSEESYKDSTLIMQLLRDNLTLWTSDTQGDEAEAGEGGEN
Mcl1 Bid PPI: Mcl-1/Bid interaction inhibition; inhibition, % at 21.7 µM; actives 0.97% (n = 220,000); TR-FRET Mcl-1/Bid-Dy647 peptide binding, 1536-well;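 active means compounds that cut the binding signal by more than half at the single screening dose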;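 further: His-tagged Mcl-1 with europium anti-His antibody binding Bid BH3 peptide; 0% = Mcl-1 plus peptide wells and 100% = peptide-only wells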
Target sequence (Q07820 whole entry, looked up): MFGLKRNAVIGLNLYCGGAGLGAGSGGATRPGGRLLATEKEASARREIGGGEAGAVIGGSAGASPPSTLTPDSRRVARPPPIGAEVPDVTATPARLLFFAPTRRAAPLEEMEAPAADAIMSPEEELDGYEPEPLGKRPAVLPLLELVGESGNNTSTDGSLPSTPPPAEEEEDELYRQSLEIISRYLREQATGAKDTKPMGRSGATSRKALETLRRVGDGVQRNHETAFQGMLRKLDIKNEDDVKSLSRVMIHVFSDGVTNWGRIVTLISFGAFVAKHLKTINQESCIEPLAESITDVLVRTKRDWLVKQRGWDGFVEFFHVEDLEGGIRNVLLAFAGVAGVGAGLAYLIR
Mcl1 Noxa PPI: disrupts binding of human Mcl-1 to Noxa peptide; Q07820; TR-FRET Mcl-1/Noxa peptide binding, 2 h; inhibition, % at 21.7 µM; actives 1.5% (n = 220,000);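 active means compounds that cut the protein-peptide binding signal by more than 50% relative to plate controls in a single-dose test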;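 further: His-tagged Mcl-1 with rhodamine Noxa BH3 peptide and terbium anti-His antibody; 0% = Mcl-1 plus Noxa peptide wells and 100% = peptide-only wells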
Mcl-1 Bim block: inhibitors of Bim-Mcl-1 interaction, human | actives 0.1% (n = 190,000) | inhibition, % at 10 µM | Bead-based flow cytometry, Bim peptide-Mcl-1 binding | AID 1009; in the data active means inhibition above about 40%;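 further: 0% = no compound tracer wells and 100% = peptide blocker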
p47phox inh: p47phox (human) inhibition; actives 0.53% (n = 220,000); inhibition, % at 24.7 µM; P14598; p47phox/p22phox peptide binding, fluorescence polarization, 2 h;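 active means inhibition above about 30%, limit read from the data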;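 further: 0% = p47phox with labelled peptide and 100% = labelled peptide alone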
* hit, by the source's call; i = inactive; / = no result shown; [ ] = remark or other dose.

SMILES	m-calpain inh	14-3-3 Bad PPI	Mcl1 Bid PPI	Mcl1 Noxa PPI	Mcl-1 Bim block	p47phox inh
O=C(NCC1CCCO1)c1ccc2c(=O)n(CC3CCCO3)c(SCC(=O)N3CCCC3)nc2c1 (stereo unspecified)	-24	-11	2	16	-2	-6
Cc1cc(N/N=C/c2ccc(O)c(C)c2O)nc(-c2ccccc2O)n1	-52	26	75*	89*	-2	-5
CCCCOc1ccc(C2CCC(C(C)=O)C(C)C2)cc1 (stereo unspecified)	-1	-4	-6	6	/	1
CCN(CC)c1ccc(C(=O)OCC(=O)Nc2ccc3[nH]c(=O)[nH]c3c2)cc1	-10	2	-43	55*	2	-6
CCN(CC)c1ccc(NC(=O)COC(=O)c2ccc3ccccc3n2)cc1	5	9	-20	57*	-7	-6
COC/C=C/C1=CC2=CC(=O)C(C)(OC(=O)c3cnc4ccccc4n3)C(=O)C2=CN1Cc1ccc(OC)cc1 (stereo unspecified)	1	-3	-37	57*	/	-2
CCOC(=O)c1c(C)cc(C)[nH]c1=O	-36	-4	2	-2	-4	-6
Cc1cc2nc(/N=C(\N)NC(=O)N3c4ccccc4Sc4ccccc43)nc(C)c2cc1C	-24	-12	-39	-8	-1	-42
Cc1cc(C)c(C)c(OCCCCn2cnc3ccccc3c2=O)c1	10	-6	-1	/	0	-17
COCCNC(=O)c1ccc2c(=O)n(CCOC)c(=O)[nH]c2c1	-33	85*	-11	13	-5	-9
C/C(=N\NC(=O)COc1ccc(C(C)(C)C)cc1)c1ccc2c(c1)OCCO2	12	4	-4	5	65*	-5
COC(=O)c1cc(Nc2cc(C)c3ccc(O)cc3n2)cc(C(=O)OC)c1	-87	-1	-10	11	/	-30
CCn1c(O)c(/C=C2\C=NN=C2c2ccc(C)cc2)sc1=S	21	9	-6	11	-1	-69
O=C(O)c1cccnc1SCC(=O)C12CC3CC(CC(C3)C1)C2	7	4	-7	-30	/	-8
Cc1nn2c([nH]c(=O)c3ccccc32)c1C=O	-20	14	-15	3	2	-4
O=C(O)/C(=C\c1ccccc1Cl)c1ccc(S(=O)(=O)N2CCCCC2)s1	-15	6	36	62*	0	0
CCOc1cc(CNCCCN2CCOCC2)cc(Br)c1OCC(=O)Nc1cccc(C(F)(F)F)c1	-2	79*	21	18	-1	-17
CCOc1ccc(CCNC(=O)CCC(=O)Nc2ccc3nc(N4CCN(C)CC4)cc(C)c3c2)cc1OCC	-99	91*	-38	9	0	-8
O=C(Nc1cccc(Cl)c1)Nn1cnnc1	-10	2	-15	-20	/	-15
O=C(CSc1ccccc1F)NC(=O)NCc1ccco1	-217	-21	-27	52*	0	-8
COc1cccc(N=c2oc3ccc(OC)cc3cc2-c2nc3ccccc3[nH]2)c1	50	79*[fluorescence artefact?]	-182	-250	0	26
COc1cc(C)c(Br)cc1S(=O)(=O)NCCN1CCOCC1	-27	-4	-24	13	2	-9
CC(C)c1ccc(C(=O)Nc2ccc(N3CCOCC3)cc2)cc1	25	6	-26	23	1	10
O=C(CCSc1ccc(Cl)cc1)c1cccs1	3	5	-6	57*	-6	-3
Cc1ccc2occ(CN3CCN(Cc4ccccc4)CC3)c(=O)c2c1	-5	72*	20	/	-1	-8
SMILES	m-calpain inh	14-3-3 Bad PPI	Mcl1 Bid PPI	Mcl1 Noxa PPI	Mcl-1 Bim block	p47phox inh
CCOC(=O)c1ccc(NC(=O)Nc2ccon2)cc1	-10	-6	-7	-3	/	-7
Cc1noc2ncnc(SCc3ccc(C(F)(F)F)cc3)c12	-12	3	69*	11	/	-4
O=C(NCc1cccnc1)/C(=C\c1ccc(-c2ccc(Cl)c(Cl)c2)o1)S(=O)(=O)c1ccccc1	-93	-6	55*	40	-5	-56
CCCn1nc(C(=O)Nc2ccc(S(=O)(=O)Nc3nccs3)cc2)c2ccccc2c1=O	-32	8	-35	51*	-1	-56
Cn1c(NCc2ccccc2)nc2c1c(=O)n(Cc1ccccc1)c(=O)n2C	62*	-22	-3	4	1	-17
Cc1cccc(-c2oc(C)c(C)[n+]2[O-])c1	-17	72*	26	16	-2	-2
Cc1ccc2nc(SCC(=O)NCc3ccco3)c(C#N)cc2c1	-22	-13	-6	-24	-4	33*
CCCn1c(=C(C#N)C#N)s/c(=C2\C=Cc3ccccc3N2CC)c1=O	-6	-2	-26	3	1	37*
O=[N+]([O-])c1c(Nc2ccccn2)cc(Cl)c2nonc12	-4	-1	-39	57*	/	-8
CCOC(=O)CSc1n[nH]c(=S)s1	7	16	-19	1	/	-1
C/C(=N/NC(=O)c1cc(-c2cccc([N+](=O)[O-])c2)n[nH]1)c1ccc(Cl)cc1	68*	77*[fluorescence artefact?]	74*	64*	4	25
Cc1ccc(-n2nc(C)c3c(C)c(CCC(=O)NCc4ccccc4)c(C)nc32)cc1	-42	16	-7	-6	-4	130*
O=C(CSc1ccccn1)C12CC3CC(CC(C3)C1)C2	51*	-7	-12	3	0	-2
CC(=O)Nc1ncc2c(n1)CC(c1ccco1)CC2=O (stereo unspecified)	-21	0	-6	1	-1	-6
CCOc1nsc(OCC)n1	-3	1	-4	59*	/	6
O=C(COc1ccccc1)Nc1ccc(S(=O)(=O)N2CCCC2)cc1	-4	5	-6	13	-3	-2
Cc1ccc(-n2cccc2/C=C2/C(=N)N3C(=NC2=O)SN=C3S(C)(=O)=O)cc1	-15	10	-17	98*	-1	-71
CCOC(=O)N1CCC(NC(=O)c2ccc3c(c2)sc2nc(-c4ccccc4)cn23)CC1	-64	/	-32	-17	-2	-17
CN1CCN(Cc2cccc(Oc3ccc(Cl)cc3)c2)CC1	1	62	67*	27	-1	-1
CCOC(=O)CCC(=O)Nc1ccc(S(=O)(=O)N2CCC(C)CC2)cc1	-10	0	0	5	0	31*
COc1ccc(N=c2oc3ccc(OC)cc3cc2-c2nc3ccccc3[nH]2)cc1	-21	65	50	12	-2	14
N#C/C(=C1\CCCN1)c1nc2ccccc2c(=O)[nH]1	-11	6	5	15	0	-12
COc1cc(/C=N/Nc2nnc3c(n2)[nH]c2ccccc23)ccc1O	18	83*[fluorescence artefact?]	90*	94*	0	3
CCN1CCN(Cc2ccc(NC(=O)c3cc(NC(=O)c4ccc5n[nH]nc5c4)cc(OC)c3)cc2C(F)(F)F)CC1	-50	0	-45	-2	/	-38
